eIF4H FP inh = human eIF4H binding inhibitors, primary screen, translation initiation inhibitor project, biochemical, uHTS, fluorescence polarization | eIF4H fluorescence polarization binding assay | inhibition, % at 35 µM | Eukaryotic translation initiation factor 4H (Homo sapiens), Q15056 | 290,000 tested, 0.94% active;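 further: calls also rest on retests at 20 µM and on dose response follow-up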
MLLE-PAM2 inh = inhibitors of PABP1 MLLE–PAM2 peptide binding, primary screen, biochemical, fluorescence polarization, FITC-PAM2, GST-MLLE | Polyadenylate-binding protein 1 (Homo sapiens), P11940 | inhibition, % at 20 µM | 360,000 tested, 0.36% active | AID 588489, 2011; in the data active means inhibition above about 35%, passing the limit was not always enough;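 further: plate controls were DMSO wells with GST-MLLE for no effect and wells lacking GST-MLLE protein for full effect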
A3A deaminase = APOBEC3A ssDNA deaminase inhibitors, primary screen, selectivity assay for APOBEC3G inhibitor project, biochemical, FAM/TAMRA oligo cleavage fluorescence | DNA dC->dU-editing enzyme APOBEC-3A (Homo sapiens), P31941 | recombinant A3A, FAM/TAMRA ssDNA deamination fluorescence | inhibition, % at 20 µM | 330,000 tested, 0.41% active;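 active means at least 40% inhibition at 20 µM here, with at most 30% in a related deaminase screen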;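 further: plate controls were A3A with DMSO for no effect and wells lacking A3A enzyme for full effect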
Target sequence (P31941 whole entry, looked up): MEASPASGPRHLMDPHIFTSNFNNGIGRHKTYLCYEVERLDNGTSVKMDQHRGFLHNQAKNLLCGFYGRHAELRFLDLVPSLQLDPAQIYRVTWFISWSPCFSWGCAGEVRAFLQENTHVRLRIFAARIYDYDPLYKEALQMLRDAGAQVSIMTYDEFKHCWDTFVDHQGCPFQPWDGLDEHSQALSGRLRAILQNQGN
PABP polyA inh = PABP poly(A) RNA binding inhibitors, primary screen, biochemical, fluorescence polarization, uHTS; Polyadenylate-binding protein 1 (Homo sapiens), P11940; calls only at 35 µM; 290,000 tested, 1% active; AID 2014, 2009;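 further: calls also rest on retests at 20 µM and on dose response follow-up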
PHOSPHO1 block = PubChem AID 1565; inhibition, % at 13.3 µM; Phosphoethanolamine/phosphocholine phosphatase (Homo sapiens), Q8TCT1; 290,000 tested, 1.1% active; recombinant PHOSPHO1, absorbance phosphatase assay; in the data active means inhibition above about 60%
A3G deaminase = APOBEC3G DNA deaminase inhibitors, primary screen, biochemical, fluorescence, single-stranded DNA substrate, uHTS | DNA dC->dU-editing enzyme APOBEC-3G (Homo sapiens), Q9HC16 | recombinant A3G, ssDNA deamination FAM/TAMRA fluorescence | inhibition, % at 20 µM | 330,000 tested, 0.28% active;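 active means inhibition of at least 40% at 20 µM, with no more than 30% in the related APOBEC3A deaminase screen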;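 further: plate controls were DMSO wells with A3G for no effect and wells lacking A3G enzyme for full effect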
Target sequence (Q9HC16 whole entry, looked up): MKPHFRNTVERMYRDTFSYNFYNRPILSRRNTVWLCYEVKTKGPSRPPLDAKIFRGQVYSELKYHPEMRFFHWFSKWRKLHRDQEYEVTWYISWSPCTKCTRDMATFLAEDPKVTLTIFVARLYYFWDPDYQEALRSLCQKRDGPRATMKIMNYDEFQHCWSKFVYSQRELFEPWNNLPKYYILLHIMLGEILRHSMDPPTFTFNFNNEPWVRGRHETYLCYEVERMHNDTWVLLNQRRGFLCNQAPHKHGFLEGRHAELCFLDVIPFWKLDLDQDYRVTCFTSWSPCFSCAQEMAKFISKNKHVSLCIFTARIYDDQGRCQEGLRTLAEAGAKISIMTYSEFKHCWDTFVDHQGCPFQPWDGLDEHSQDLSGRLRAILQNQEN
APOBEC3A confirm = APOBEC3A deaminase inhibitors, retest, confirmation, selectivity assay for APOBEC3G inhibitor project, biochemical, single concentration, fluorescence readout; AID 493151, 2011; recombinant A3A, ssDNA deaminase UDG fluorescence assay; inhibition, % at 20 µM; shares compounds with A3A deaminase; 1,400 tested, 63% active;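 active means inhibition reaching a set limit, 80% of the first screen's cutoff, at 20 µM in any replicate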;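 further: plate controls were DMSO wells with A3A for no effect and wells lacking A3A enzyme for full effect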
UDG ctr A3A = E. coli UDG inhibitors, confirmation, counter-screen for APOBEC3A inhibitor project, biochemical, single concentration, fluorescence, FAM/TAMRA oligo | 1,000 tested, under 10 active | shares compounds with A3A deaminase | inhibition, % at 20 µM | UDG counterscreen, FAM/TAMRA uracil oligo fluorescence | AID 504714, 2011
Active calls of the source: *; i = inactive; x = not tested or not shown; + = active, no number. Only some compounds are listed: those with a hit (about 2.6% of all), similar ones and a draw of the others. Unless noted, how the calls were made is not given here.

SMILES	eIF4H FP inh	MLLE-PAM2 inh	A3A deaminase	PABP polyA inh	PHOSPHO1 block	A3G deaminase	APOBEC3A confirm	UDG ctr A3A
O=C(CSc1nc2ccccc2c(=O)[nH]1)Nc1ccccc1C(F)(F)F	-14	-3	-4	i	26	-6	x	x
COc1ccc(/C=C/c2ccc3ccccc3[n+]2C)cc1OC	-10	-149	66*	i	x	23	81*	2
CCOC(=O)C1=C(c2ccccc2)N=c2s/c(=C\c3ccco3)c(=O)n2C1c1cccs1 (stereo not given)	75	-97	42*	i	-10	13	19*	-3
N#Cc1ccccc1S(=O)(=O)N1CCC(C(=O)NCc2ccccc2CN2CCCC2)CC1	x	10	-4	x	x	-1	x	x
Cc1cc(O)c(CN(C)C)c2c1C(=O)/C(=C/c1ccco1)O2	94*	22	48*	+	26	21	15*	2
COCCNC(=O)c1cc2ncc(Br)cn2n1	-4	2	9	i	2	-6	x	x
CCC1(c2ccc(F)cc2)NC(=O)N(CC(=O)NCc2ccccc2Cl)C1=O (stereo not given)	-6	-12	-3	i	24	-12	x	x
CC(C)(C)OC(=O)NCCCCCNC(=O)c1ncn2c1c(=O)[nH]c1ccccc12	x	-9	x	x	x	x	x	x
O=C(CSc1nc2ccccc2c(=O)[nH]1)c1cccs1	2	-3	44*	i	-5	0	0	x
CCCCN(C(=O)c1ccc([N+](=O)[O-])o1)c1c(N)n(CC(C)C)c(=O)[nH]c1=O	x	37	44*	x	x	9	9	x
C=CCOc1ccccc1CN1CCCCCC1	4	16	-4	i	19	-4	x	x
O=C(Nc1ccc(-c2ccccc2)cc1)c1ccco1	-3	-125	42*	i	-65	22	26	x
N#C/C(=C\c1c(N2CCCCCC2)nc2ccccn2c1=O)C(=O)NC1CCS(=O)(=O)C1 (stereo not given)	3	11	44*	i	5	-9	-3	-2
O=C(CCN=C1NS(=O)(=O)c2ccccc21)OCc1nnc(-c2ccccc2)o1	x	-30	1	x	x	-4	x	x
COc1ccc(-c2[nH]nc3oc(=O)c(CCO)c(C)c23)cc1	-1	-9	-3	i	4	-5	x	x
O=C(CCC1CCCN(C(=O)c2ccc3cc[nH]c3c2)C1)N1CCN(c2ccccn2)CC1 (stereo not given)	-3	3	0	i	50	-5	x	x
O=C(c1cc(COc2cccc(C(F)(F)F)c2)on1)N1CCCC1	x	-6	x	x	x	x	x	x
CCNC(=S)NNC(=O)c1csc2ccccc12	9	8	-2	i	-130	-1	x	x
COC(=O)c1ccc(N2NC(=O)/C(=C/c3ccc(-c4ccc(Cl)c(C(=O)O)c4)o3)C2=O)cc1	71*	-14	59*	+	41	27	70*	-3
CCOC(=O)CSc1ncc(OC)c(=O)[nH]1	-12	10	-1	i	6	-2	x	x
Fc1ccccc1SCc1nnc(-c2ccccc2Br)o1	-12	31	-2	i	-10	-4	x	x
O=[N+]([O-])c1ccccc1S(=O)(=O)N1CCN(S(=O)(=O)c2ccc3c(c2)OCCO3)CC1	x	4	-1	x	x	-7	x	x
CCCCn1nc(NC(=O)COC)c2cc3ccc(C)cc3nc21	-7	-122	47*	i	11	15	67*	6
Cc1cccc2nc(C(=O)Nc3cc(Cl)ccc3-n3cncn3)cn12	x	-88	49*	x	x	9	36*	-1
O=C(Cc1c[nH]c2ccccc12)N1CCN(S(=O)(=O)c2ccc(Cl)cc2)CC1	x	-48	40*	x	x	0	0	x
SMILES	eIF4H FP inh	MLLE-PAM2 inh	A3A deaminase	PABP polyA inh	PHOSPHO1 block	A3G deaminase	APOBEC3A confirm	UDG ctr A3A
NS(=O)(=O)c1ccc(-c2ccc(C=O)o2)cc1	-4	-16	1	i	12	-2	x	x
CCOC(=O)C1(Cc2ccccc2C)CCCN(C(=O)c2ccc(OC)o2)C1 (stereo not given)	2	-4	2	i	1	-3	x	x
COc1cccc(N2[C@@H](CC(=O)O)c3ccc(/C=C/C(=O)O)cc3S2(=O)=O)c1	x	-10	94*	x	x	26	79*	-4
CC(=O)OC1C2CCC1C([N+]1(C)CCCCC1)CC2 (stereo not given)	2	-77	73*	i	-4	8	73*	-1
CCOC(=O)N1C2c3ccccc3C(c3ccccc32)N1C(=O)OCC	x	8	x	x	x	x	x	x
Clc1ccc(-c2cc(-c3ccccc3)on2)cc1	x	9	95*	x	x	-7	-7	-4
O=[N+]([O-])c1cc2c(cc1C=Nc1ccccc1)OCO2	33	-78	-1	i	-25	-2	x	x
CCCN(CCC)CC(O)CN1C(=O)N(CN2C(=O)N(CC(O)CN(CCC)CCC)C(=O)C2(C)C)C(C)(C)C1=O (stereo not given)	3	-13	-1	i	23	-3	x	x
CC(NC(=O)c1ccc(OC2CCN(Cc3ccccn3)CC2)cc1)c1nccs1 (stereo not given)	-2	1	-1	i	23	12	x	x
Cc1ccccc1N1CC(C(=O)Nc2nnc(SCC(=O)Nc3nccs3)s2)CC1=O (stereo not given)	10	6	48*	i	8	-10	9	6
COc1ccc(C(=O)C2CCCN(S(=O)(=O)c3ccc(C(C)=O)cc3)C2)c(C)c1 (stereo not given)	-8	18	-4	i	34	-6	x	x
COc1cccc(-c2ccc(-c3noc(-c4cccs4)n3)c(OC)n2)c1	-14	-115	68*	i	42	25	72*	-2
CC1(C)Oc2ccc3ccc(=O)oc3c2-c2cnoc21	17	-136	51*	i	95*	22	72*	-2
NC(=O)CCS(=O)(=O)c1ccc(Cl)cc1	-7	2	3	i	33	-1	x	x
CN(C)C(=O)CCc1ccc2c3c([nH]c2c1)[C@]1(C)[C@@H](C(=O)N2CCOCC2)C[C@H](CC(=O)NCCCn2ccnc2)C(=O)N1CC3	x	4	-2	x	x	1	x	x
O=C(CN(C(=O)CNC(=O)c1ccco1)c1ccc(F)cc1)NC1CCCCC1	-3	-6	-3	i	32	-6	x	x
